Potency and affinity values are given separately. The source made the active and inactive calls.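 How the source made its calls: active means signal-lowering compounds whose fitted half-maximal concentration is at or below twice the top tested dose in every run; inconclusive means runs disagree, flat 30 to 70% inhibition, or poor curve fit; inactive means the rest.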
Target: Protein S100-A4 (Homo sapiens) (UniProt P26447)
Experiment: S100A4-myosin IIA binding inhibitor potency, dose response, biochemical, fluorescence polarization, cherry-picked hits (AID 687001)
Conditions: FP, S100A4/TAMRA-myosin IIA peptide binding; series mostly up to 11 µM

Protein S100-A4 (Homo sapiens), sequence (P26447 whole entry, looked up): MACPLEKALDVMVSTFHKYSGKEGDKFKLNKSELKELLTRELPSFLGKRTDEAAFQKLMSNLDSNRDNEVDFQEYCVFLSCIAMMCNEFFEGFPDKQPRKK

Structure (SMILES)	outcome
CCOc1ccccc1CNC(=O)c1cc2occc2n1C	inactive
C[C@@H]1CCCCO[C@@H](CN(C)S(=O)(=O)c2ccccc2)[C@@H](C)CN([C@@H](C)CO)C(=O)c2cc(NC(=O)CCCN(C)C)ccc2O1	inactive
O=C(C[C@H]1C[C@@H]2c3cc(NC(=O)C4CCOCC4)ccc3O[C@@H]2[C@H](CO)O1)NCCN1CCCCC1	inactive
Cc1cccc(C)c1NC(=O)CN1CCN(c2ccc(C(F)(F)F)cn2)CC1	inactive
COc1ccc2c(c1)C=CC1(O2)N(CCO)c2ccccc2C1(C)C (stereo not given)	inactive
CCC1(CC)NC(=O)N(CC(=O)Nc2ccc(C)cc2C)C1=O	inactive
C[C@H](CO)N1C[C@H](C)[C@H](CN(C)C)Oc2ccc(NS(=O)(=O)c3ccccc3)cc2CC1=O	inactive
C[C@@H]1CN([C@@H](C)CO)C(=O)c2cccc(N(C)C)c2O[C@@H]1CN(C)C(=O)Nc1cccc2ccccc12	inactive
NC(=O)c1ccsc1NC(=O)c1ccco1	inactive
CC(=O)Nc1cccc(C(=O)NC2CCCc3c2cnn3-c2ccccc2F)c1 (stereo not given)	inactive
CCOC(=O)[C@]12CCCC=C1N(Cc1ccccc1)C(=O)[C@H](CC(=O)NCCCN1CCCC1=O)C2	inactive
O=C(NCCCN1CCC(Cc2ccccc2)CC1)C1CCC(=O)N1C1CCCC1 (stereo not given)	inactive
CC1(C(=O)Nc2ccc3c(c2)OCO3)CCN1C(=O)Cc1cccc2ccccc12 (stereo not given)	inactive
O=C(NCCS(=O)(=O)NCCc1ccccc1)c1ccccc1	inactive
O=C(C1CCCC1)N1CCCCN2[C@H](CO)[C@@H](c3ccc(C#CC4(O)CCCC4)cc3)[C@H]2C1	inactive

From PubChem BioAssay AID687001 (Broad Institute, 2013)
